{
  "source": "paper PMC8384837",
  "about": "“Expanding the binding specificity for RNA recognition by a PUF domain”",
  "experiment_in_all_cases": "yeast three-hybrid, YBZ-1, SC-Leu-His + 0.5 mM 3-AT, 4 days",
  "conditions_in_all_cases": "tags: N-Gal4 AD-HA kept; label: inside an RPR1-promoter hybrid RNA with tandem MS2 sites; ssRNA",
  "key": {"[1]": {"target": "PUM1 PUF domain R8-FFR (Homo sapiens, UniProt Q14671 828-1176, N1122F;Y1123F;Q1126R)", "procedure,_shortened": "(§1)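 The interaction score is the logarithmic change in variant frequency from input to selection. It uses log2, with a pseudocount of 1 for absent variants, and frequencies came from PCR-amplified, Illumina-sequenced repeat regions. The libraries were Pumilio-1 PUF domains randomized at the three base-contacting residues per repeat, co-expressed with matching RNA elements in strain YBZ-1 (LexA–MS2 coat fusion, HIS3 reporter). Plating lasted four days on SC-Leu (input) or SC-Leu-His + 0.5 mM 3-AT (selection).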"}, "[2]": {"target": "PUM1 PUF domain R8-LFR (Homo sapiens, UniProt Q14671 828-1176, N1122L;Y1123F;Q1126R)", "procedure,_shortened": "as §1"}, "[3]": {"target": "PUM1 PUF domain R8-RWA (Homo sapiens, UniProt Q14671 828-1176, N1122R;Y1123W;Q1126A)", "procedure,_shortened": "as §1"}, "[4]": {"target": "PUM1 PUF domain R8-KYR (Homo sapiens, UniProt Q14671 828-1176, N1122K;Q1126R)", "procedure,_shortened": "as §1"}, "[5]": {"target": "T1, PUM1 PUF domain R6-AYR (Homo sapiens, UniProt Q14671 828-1176, N1043A;Q1047R)", "T1 sequence": "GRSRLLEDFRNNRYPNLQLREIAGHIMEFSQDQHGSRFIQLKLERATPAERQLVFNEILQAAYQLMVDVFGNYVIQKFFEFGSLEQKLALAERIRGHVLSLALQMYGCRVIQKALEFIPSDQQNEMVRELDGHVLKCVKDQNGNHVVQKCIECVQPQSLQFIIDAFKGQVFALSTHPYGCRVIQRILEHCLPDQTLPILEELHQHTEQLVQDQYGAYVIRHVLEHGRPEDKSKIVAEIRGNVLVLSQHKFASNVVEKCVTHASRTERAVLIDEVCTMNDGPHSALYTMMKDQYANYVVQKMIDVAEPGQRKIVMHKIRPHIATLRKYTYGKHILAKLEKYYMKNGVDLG", "procedure,_shortened": "as §1"}, "[6]": {"target": "PUM1 PUF domain R8-SYP (Homo sapiens, UniProt Q14671 828-1176, N1122S;Q1126P)", "procedure,_shortened": "as §1"}, "[7]": {"target": "T2, PUM1 PUF domain R6-FYL (Homo sapiens, UniProt Q14671 828-1176, N1043F;Q1047L)", "T2 sequence": "T1 sequence with A216F, R220L", "procedure,_shortened": "as §1"}, "[8]": {"target": "T3, PUM1 PUF domain R6-IYC (Homo sapiens, UniProt Q14671 828-1176, N1043I;Q1047C)", "T3 sequence": "T1 sequence with A216I, R220C", "procedure,_shortened": "as §1"}, "[9]": {"target": "PUM1 PUF domain R4-RVY (Homo sapiens, UniProt Q14671 828-1176, N971R;H972V;Q975Y)", "procedure,_shortened": "as §1"}, "[10]": {"target": "PUM1 PUF domain R5-FRN (Homo sapiens, UniProt Q14671 828-1176, C1007F;Q1011N)", "procedure,_shortened": "as §1"}, "[11]": {"target": "PUM1 PUF domain R3-APS (Homo sapiens, UniProt Q14671 828-1176, C935A;R936P;Q939S)", "procedure,_shortened": "as §1"}, "[12]": {"target": "PUM1 PUF domain R5-GTE (Homo sapiens, UniProt Q14671 828-1176, C1007G;R1008T;Q1011E)", "procedure,_shortened": "as §1"}, "[13]": {"target": "PUM1 PUF domain R5-RYL (Homo sapiens, UniProt Q14671 828-1176, C1007R;R1008Y;Q1011L)", "procedure,_shortened": "as §1"}, "[14]": {"target": "PUM1 PUF domain R7-QRK (Homo sapiens, UniProt Q14671 828-1176, S1079Q;N1080R;E1083K)", "procedure,_shortened": "as §1"}, "[15]": {"target": "PUM1 PUF domain R7-KRE (Homo sapiens, UniProt Q14671 828-1176, S1079K;N1080R)", "procedure,_shortened": "as §1"}, "[16]": {"target": "PUM1 PUF domain R3-IWK (Homo sapiens, UniProt Q14671 828-1176, C935I;R936W;Q939K)", "procedure,_shortened": "as §1"}, "[17]": {"target": "PUM1 PUF domain R3-TVE (Homo sapiens, UniProt Q14671 828-1176, C935T;R936V;Q939E)", "procedure,_shortened": "as §1"}, "[18]": {"target": "PUM1 PUF domain R7-AVR (Homo sapiens, UniProt Q14671 828-1176, S1079A;N1080V;E1083R)", "procedure,_shortened": "as §1"}},
  "note": "Residue numbers refer to the chain shown, from its start.",
  "data": [
    {"sequence": "GGCUAGAACUAGUGGAUCCCCCGGCGCCCGGCGGCUCGAGCCCGGGUAAGCGUAAAUAGUCUGCAUGCCGCCGGGCGCCAUGCCUGCAGGUCGACUCUAGAAAACAUG", "values": [
      {"measurement": "binding signal", "setting": "[1]", "result": "4.67 log2 enrichment (interaction score)"},
      {"measurement": "binding signal", "setting": "[2]", "result": "4.59 log2 enrichment (interaction score)"},
      {"measurement": "binding signal", "setting": "[3]", "result": "4.94 log2 enrichment (interaction score)"},
      {"measurement": "binding signal", "setting": "[4]", "result": "6.62 log2 enrichment (interaction score)"}
    ]},
    {"sequence": "GGCUAGAACUAGUGGAUCCCCCGGCGCCCGGCGGCUCGAGCCCGGGUAAGUGUAAAUAGUCUGCAUGCCGCCGGGCGCCAUGCCUGCAGGUCGACUCUAGAAAACAUG", "values": [
      {"measurement": "binding signal", "setting": "[1]", "result": "4.42 log2 enrichment (interaction score)"},
      {"measurement": "binding signal", "setting": "[5]", "result": "6.13 log2 enrichment (interaction score)"},
      {"measurement": "binding signal", "setting": "[6]", "result": "4.16 log2 enrichment (interaction score)"},
      {"measurement": "binding signal", "setting": "[7]", "result": "3.73 log2 enrichment (interaction score)"},
      {"measurement": "binding signal", "setting": "[2]", "result": "4.31 log2 enrichment (interaction score)"},
      {"measurement": "binding signal", "setting": "[8]", "result": "3.57 log2 enrichment (interaction score)"},
      {"measurement": "binding signal", "setting": "[9]", "result": "5.94 log2 enrichment (interaction score)"},
      {"measurement": "binding signal", "setting": "[3]", "result": "4.01 log2 enrichment (interaction score)"},
      {"measurement": "binding signal", "setting": "[10]", "result": "1.74 log2 enrichment (interaction score)"},
      {"measurement": "binding signal", "setting": "[11]", "result": "3.64 log2 enrichment (interaction score)"}
    ]},
    {"sequence": "GGCUAGAACUAGUGGAUCCCCCGGCGCCCGGCGGCUCGAGCCCGGGUAAGUGUGAAUAGUCUGCAUGCCGCCGGGCGCCAUGCCUGCAGGUCGACUCUAGAAAACAUG", "values": [
      {"measurement": "binding signal", "setting": "[12]", "result": "3.8 log2 enrichment (interaction score)"},
      {"measurement": "binding signal", "setting": "[13]", "result": "3.39 log2 enrichment (interaction score)"}
    ]},
    {"sequence": "GGCUAGAACUAGUGGAUCCCCCGGCGCCCGGCGGCUCGAGCCCGGGUAAGUGCAAAUAGUCUGCAUGCCGCCGGGCGCCAUGCCUGCAGGUCGACUCUAGAAAACAUG", "values": [
      {"measurement": "binding signal", "setting": "[5]", "result": "3.72 log2 enrichment (interaction score)"}
    ]},
    {"sequence": "GGCUAGAACUAGUGGAUCCCCCGGCGCCCGGCGGCUCGAGCCCGGGUAAGUCUAAAUAGUCUGCAUGCCGCCGGGCGCCAUGCCUGCAGGUCGACUCUAGAAAACAUG", "values": [
      {"measurement": "binding signal", "setting": "[14]", "result": "2.27 log2 enrichment (interaction score)"},
      {"measurement": "binding signal", "setting": "[15]", "result": "4.01 log2 enrichment (interaction score)"}
    ]},
    {"sequence": "GGCUAGAACUAGUGGAUCCCCCGGCGCCCGGCGGCUCGAGCCCGGGUAAGUAUAAAUAGUCUGCAUGCCGCCGGGCGCCAUGCCUGCAGGUCGACUCUAGAAAACAUG", "values": [
      {"measurement": "binding signal", "setting": "[14]", "result": "3.05 log2 enrichment (interaction score)"}
    ]},
    {"sequence": "GGCUAGAACUAGUGGAUCCCCCGGCGCCCGGCGGCUCGAGCCCGGGUAAGUGUAAUUAGUCUGCAUGCCGCCGGGCGCCAUGCCUGCAGGUCGACUCUAGAAAACAUG", "values": [
      {"measurement": "binding signal", "setting": "[16]", "result": "3.81 log2 enrichment (interaction score)"}
    ]},
    {"sequence": "GGCUAGAACUAGUGGAUCCCCCGGCGCCCGGCGGCUCGAGCCCGGGUAAGUGUAAGUAGUCUGCAUGCCGCCGGGCGCCAUGCCUGCAGGUCGACUCUAGAAAACAUG", "values": [
      {"measurement": "binding signal", "setting": "[17]", "result": "6.09 log2 enrichment (interaction score)"}
    ]},
    {"sequence": "GGCUAGAACUAGUGGAUCCCCCGGCGCCCGGCGGCUCGAGCCCGGGUAAGUUUAAAUAGUCUGCAUGCCGCCGGGCGCCAUGCCUGCAGGUCGACUCUAGAAAACAUG", "values": [
      {"measurement": "binding signal", "setting": "[18]", "result": "3.46 log2 enrichment (interaction score)"},
      {"measurement": "binding signal", "setting": "[15]", "result": "3.62 log2 enrichment (interaction score)"}
    ]},
    {"sequence": "GGCUAGAACUAGUGGAUCCCCCGGCGCCCGGCGGCUCGAGCCCGGGUAAGUGUCAAUAGUCUGCAUGCCGCCGGGCGCCAUGCCUGCAGGUCGACUCUAGAAAACAUG", "values": [
      {"measurement": "binding signal", "setting": "[10]", "result": "2.94 log2 enrichment (interaction score)"},
      {"measurement": "binding signal", "setting": "[13]", "result": "2.69 log2 enrichment (interaction score)"}
    ]}
  ]
}
